Publication PMC4552634, “A New Set of Chemical Starting Points with Plasmodium falciparum Transmission-Blocking Potential for Antimalarial Drug Discovery” (PLoS ONE, 2015)
Hit rate of the full screen: of about 13,000 compounds, about 3,200 (25%) showed an effect of 50% or more. The list shows a part of the results.

Tested on: P. falciparum stage V gametocytes
Parameters: BacTiter-Glo ATP luminescence viability of purified stage V gametocytes in 384-well plates, per cent inhibition versus DMSO
Settings: 48 h, 5 µM; inhibitor

| SMILES | % Inhibition [%] |
| --- | --- |
| CCN(CC)CCCNC(=O)/C(=C/C=C/c1cc2cc(Cl)c(Cl)cc2[nH]1)OC [TCMDC-139008] | 50.29 |
| CCN(CC)CCOc1ccc(C(O)(C#CC(O)(c2ccccc2)c2ccc(OCCN(CC)CC)cc2)c2ccccc2)cc1 (stereo not drawn) [TCMDC-137197] | 109.6 |
| NC(=O)c1cccc(C(=O)Nc2cccc(-c3csc(-c4nc5ccccc5[nH]4)c3)c2)c1 [TCMDC-132399] | -9.606 |
| COc1cccc(-c2ccc3c(-c4cccc(S(C)(=O)=O)c4)cnc(N)c3c2)c1 [TCMDC-134495] | 30.55 |
| O=C(N[C@@H](Cc1cc(F)cc(F)c1)[C@H](O)CNCc1cccc(C(F)(F)F)c1)c1cc(C2CCCC2)cc(N2CCCC2=O)c1 [TCMDC-134677] | 4.624 |
| Cc1noc(C)c1-c1cccc(CNCc2cccc(-c3cccc(-c4nc5cc(C(F)(F)F)ccc5[nH]4)c3)c2)c1.O=C(O)C(F)(F)F [TCMDC-133053] | -28.51 |
| COc1ccc2nccc([C@@H](O)CN3CCC(NCc4nc5ccccc5s4)CC3)c2c1 [TCMDC-140790] | -20.83 |
| CSc1ccc(CN2CCC(NC(=O)c3ccc(-c4ccc(N(C)C)cc4)s3)CC2)cc1 [TCMDC-134342] | -80.35 |
| CC(C)(C)c1ccc2nc(-c3ccc(/C=C/C(=O)NCc4ccc(Cl)c(Cl)c4)cc3)[nH]c2c1 [TCMDC-140457] | 61.32 |
| CCCCc1cc(NCc2ccncc2)nc(Nc2ccccc2)n1 [TCMDC-133995] | 8.477 |
| Cc1cc(N(C)C2CCN(C)C2)nc(Nc2ccccc2Cl)n1 (stereo not drawn) [TCMDC-137007] | 12.36 |
| CC(=O)Nc1ccc(C(=O)Nc2cccc(-c3csc(-c4nc5ccccc5[nH]4)c3)c2)cn1 [TCMDC-132405] | 77.44 |
| CC(CON1C(N)=NC(N)=NC1(C)C)c1ccc(Cl)cc1Cl (stereo not drawn) [TCMDC-131687] | 1.916 |
| Cc1ccc2nc(Cl)c3cc(C(=O)NCCCN4CCCC4)sc3c2c1 [TCMDC-125000] | 29.06 |
| O=C(Nc1cccc(F)c1)N1CCC(CN2CCOC(c3ccccc3)(c3ccccc3)C2)CC1 [TCMDC-136345] | 66.91 |
| O=C(Nc1cccc(-c2ccc(-c3nc4ccc(C(F)(F)F)cc4[nH]3)cc2)c1)c1ccncc1 [TCMDC-136967] | -31.79 |
| NOCCCOc1ccc(Cl)cc1 [TCMDC-123471] | 6.801 |
| Cn1cc(CCNc2ccnc(N3CCC(c4ncc[nH]4)CC3)n2)c2ccccc21 [TCMDC-135120] | 26.64 |
